Target: T1, Tyrosyl-tRNA synthetase, putative (Trypanosoma cruzi (strain CL Brener)) (UniProt Q4DSP6)
T1 sequence (whole entry): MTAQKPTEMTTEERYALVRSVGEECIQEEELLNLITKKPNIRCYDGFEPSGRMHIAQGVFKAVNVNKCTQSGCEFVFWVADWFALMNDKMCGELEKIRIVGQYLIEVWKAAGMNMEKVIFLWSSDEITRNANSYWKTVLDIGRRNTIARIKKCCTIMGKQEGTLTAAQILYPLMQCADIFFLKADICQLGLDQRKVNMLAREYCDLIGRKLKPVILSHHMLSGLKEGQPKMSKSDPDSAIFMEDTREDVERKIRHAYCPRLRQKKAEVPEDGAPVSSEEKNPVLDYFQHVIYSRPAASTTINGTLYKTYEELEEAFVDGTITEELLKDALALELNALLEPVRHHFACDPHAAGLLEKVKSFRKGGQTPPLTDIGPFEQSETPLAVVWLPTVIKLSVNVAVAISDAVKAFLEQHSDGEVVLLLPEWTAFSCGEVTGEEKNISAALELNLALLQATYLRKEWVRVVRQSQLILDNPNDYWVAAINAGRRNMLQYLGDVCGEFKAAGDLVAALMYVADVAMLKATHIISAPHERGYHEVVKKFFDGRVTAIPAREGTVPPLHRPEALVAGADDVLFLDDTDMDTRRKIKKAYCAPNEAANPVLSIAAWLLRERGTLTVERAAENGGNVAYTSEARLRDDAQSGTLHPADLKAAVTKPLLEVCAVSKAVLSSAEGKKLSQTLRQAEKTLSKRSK
Test: Trypanosoma cruzi tyrosyl tRNA synthetase (TcYRS) _High Tyrosine SOP; also: in the data most compounds retested in dose-response had high values
Type: functional
Design: scale not given: direction of the effect not stated beside the values
Conditions: 30 µM

Row | Compound | Percent Effect [%]
1 | COCC1CC2(CCN(C(=O)c3cccn3C)CC2)CN1C(C)C (stereo not drawn) | 7.92
2 | CCN(Cc1cccc(Cl)c1)Cn1nc(C)c2c(C)onc2c1=O | 1.48
3 | CC(C)c1nc(CC(=O)Nc2nc(CN3CCCCCC3)cs2)cs1 | 10.5
4 | COc1cccc(CN(C)S(=O)(=O)N2CCOCC2)c1 | 5.32
5 | Cc1nn(C)c(N(C)C)c1CNCc1cccc(OCCN(C)C)c1 | -1.47
6 | Cc1ccc(CNC(=O)CCSCc2csc(C)n2)cn1 | 0.493
7 | CCO[C@@H]1CC[C@H]2[C@H]1OCCN2C(=O)C1CCOCC1 | 10.9
8 | CCC1CCCCN1C(=O)c1ccc2[nH]nnc2c1 (stereo not drawn) | 3.96
9 | FC(F)(F)C1CCCn2c(CNCc3ccsc3)nnc21 (stereo not drawn) | 9.29
10 | CCC1(CC)Cc2ccccc2-c2nc(NCCO)[nH]c(=O)c21 | 5.32
11 | Cc1nc(C)n(CC2CCCCN2CCC(=O)Nc2cc(C)on2)n1 (stereo not drawn) | -7.29
12 | Cc1nc(C)n(CC2CN(CC(=O)Nc3nccs3)CCO2)n1 (stereo not drawn) | 5.26
13 | CC(NC(=O)NCCOc1ccc(F)c(F)c1)c1nncn1C (stereo not drawn) | 4.76
14 | COCCNc1nc(C2CCCC2)nc2c1CCNCC2 | 10.1
15 | Cc1ccc(CNS(=O)(=O)CC2=NC(=O)n3cccc3C2=O)cc1 | -2.12
16 | CCS(=O)(=O)N(C)C(=O)c1cc(C)n(-c2cccc(OC)c2)c1C | 4.43
17 | Cn1ncc2c(=O)[nH]c(CN(Cc3ccco3)C3CCCC3)nc21 | 2.91
18 | O=C(CS(=O)(=O)CC1CCCCC1)NC1CCCCNC1=O (stereo not drawn) | 0
19 | CC(N(C)Cc1nc2c(cnn2C)c(=O)[nH]1)C(C)(C)C (stereo not drawn) | -1.98
20 | CC(C)c1nc(C2CCCN2C(=O)c2nccnc2N)no1 (stereo not drawn) | 6.93

Row | Compound | Percent Effect [%]
21 | O=C1CC(N(C(=O)c2ccc3c(c2)CCC3)C2CC2)C(=O)N1 (stereo not drawn) | -0.493
22 | CCn1cnnc1CNC(=O)N1CCC(Cc2cccnc2)CC1 | -1.91
23 | CC(NC(=O)NCc1cccc(N2CCCC2=O)c1)c1ccccc1 (stereo not drawn) | 1.91
24 | O=C1N(c2ccc(F)cc2)Cc2nc(=O)n(Cc3cccc(Cl)c3)n21 | -5.29
25 | Cc1noc2nc(C3CCN(Cc4cccnc4)CC3)cc(C(F)F)c12 | 2.15
26 | CCOc1cccc(C(=O)NCCC(=O)Nc2ccncc2)c1 | 4.25
27 | O=S(=O)(Cc1ccccc1F)NCCN1CCOCC1 | -1.64
28 | O=C(NCCc1ccccc1)C1CCC(Cn2cnnn2)CC1 (stereo not drawn) | 2.12
29 | CC(C)c1nnc2n1CCN(Cc1csc(CC(=O)N(C)C)n1)C2 | -0.49
30 | Cc1cc(C)n(CC2CCCN2C(=O)CCc2cscn2)n1 (stereo not drawn) | -0.49
31 | CC(=O)N1CCC(C(=O)N(C)[C@@H]2CCC[C@@H](N3CCCC3)[C@@H]2O)CC1 | 5.38
32 | N#Cc1ccc(OCCCN2CCc3cncnc3C2)cc1 | -0.493
33 | Cc1cnn(CCNCC(=O)NCCOc2ccccc2)c1 | 4.43
34 | CC(CCN1CCn2nc(CNC(=O)N(C)C)cc2C1)c1ccccc1 (stereo not drawn) | 6.88
35 | COc1ccc(CN(C)Cc2nc3c(cnn3C)c(=O)[nH]2)cc1OC | 7.29
36 | CCOC(=O)C1CCCN(c2ccc(-c3nc(C)no3)cn2)C1 (stereo not drawn) | 3.83
37 | CC1Cc2ccccc2N1Cc1occc1C(=O)OCC(N)=O (stereo not drawn) | 8.33
38 | CC(C)Oc1ccccc1CNC(=O)N1CCC(n2cncn2)CC1 | 5.21
39 | COCC(O)CN(C)C(=O)NC1CCN(Cc2ccccn2)CC1 (stereo not drawn) | 5.83

Target: T1, Tyrosyl-tRNA synthetase, putative (Trypanosoma cruzi (strain CL Brener))
Test: Trypanosoma cruzi tyrosyl tRNA synthetase (TcYRS) SOP
Type: functional
Design: scale not given: direction of the effect not stated beside the values
Conditions: 30 µM

Row | Compound | Percent Effect [%]
40 | COCC1CC2(CCN(C(=O)c3cccn3C)CC2)CN1C(C)C (stereo not drawn) | 3.66
41 | CCN(Cc1cccc(Cl)c1)Cn1nc(C)c2c(C)onc2c1=O | 1.24
42 | CC(C)c1nc(CC(=O)Nc2nc(CN3CCCCCC3)cs2)cs1 | 23.5
43 | COc1cccc(CN(C)S(=O)(=O)N2CCOCC2)c1 | 18.2
44 | Cc1nn(C)c(N(C)C)c1CNCc1cccc(OCCN(C)C)c1 | 7.32
45 | Cc1ccc(CNC(=O)CCSCc2csc(C)n2)cn1 | 8.86
46 | CCO[C@@H]1CC[C@H]2[C@H]1OCCN2C(=O)C1CCOCC1 | 1.22
47 | CCC1CCCCN1C(=O)c1ccc2[nH]nnc2c1 (stereo not drawn) | -11
48 | FC(F)(F)C1CCCn2c(CNCc3ccsc3)nnc21 (stereo not drawn) | 18.5
49 | CCC1(CC)Cc2ccccc2-c2nc(NCCO)[nH]c(=O)c21 | 10.4
50 | Cc1nc(C)n(CC2CCCCN2CCC(=O)Nc2cc(C)on2)n1 (stereo not drawn) | 12.7
51 | Cc1nc(C)n(CC2CN(CC(=O)Nc3nccs3)CCO2)n1 (stereo not drawn) | 10.3
52 | CC(NC(=O)NCCOc1ccc(F)c(F)c1)c1nncn1C (stereo not drawn) | 9.41
53 | COCCNc1nc(C2CCCC2)nc2c1CCNCC2 | 19.5
54 | Cc1ccc(CNS(=O)(=O)CC2=NC(=O)n3cccc3C2=O)cc1 | 0
55 | CCS(=O)(=O)N(C)C(=O)c1cc(C)n(-c2cccc(OC)c2)c1C | 21.5
56 | Cn1ncc2c(=O)[nH]c(CN(Cc3ccco3)C3CCCC3)nc21 | 24.4
57 | O=C(CS(=O)(=O)CC1CCCCC1)NC1CCCCNC1=O (stereo not drawn) | 9.76
58 | CC(N(C)Cc1nc2c(cnn2C)c(=O)[nH]1)C(C)(C)C (stereo not drawn) | 3.66
59 | CC(C)c1nc(C2CCCN2C(=O)c2nccnc2N)no1 (stereo not drawn) | 23.2

Row | Compound | Percent Effect [%]
60 | O=C1CC(N(C(=O)c2ccc3c(c2)CCC3)C2CC2)C(=O)N1 (stereo not drawn) | 1.27
61 | CCn1cnnc1CNC(=O)N1CCC(Cc2cccnc2)CC1 | -4.71
62 | CC(NC(=O)NCc1cccc(N2CCCC2=O)c1)c1ccccc1 (stereo not drawn) | 11.8
63 | O=C1N(c2ccc(F)cc2)Cc2nc(=O)n(Cc3cccc(Cl)c3)n21 | -2.56
64 | Cc1noc2nc(C3CCN(Cc4cccnc4)CC3)cc(C(F)F)c12 | 3.9
65 | CCOc1cccc(C(=O)NCCC(=O)Nc2ccncc2)c1 | 10.4
66 | O=S(=O)(Cc1ccccc1F)NCCN1CCOCC1 | 6.17
67 | O=C(NCCc1ccccc1)C1CCC(Cn2cnnn2)CC1 (stereo not drawn) | 5.13
68 | CC(C)c1nnc2n1CCN(Cc1csc(CC(=O)N(C)C)n1)C2 | 7.32
69 | Cc1cc(C)n(CC2CCCN2C(=O)CCc2cscn2)n1 (stereo not drawn) | 0
70 | CC(=O)N1CCC(C(=O)N(C)[C@@H]2CCC[C@@H](N3CCCC3)[C@@H]2O)CC1 | 22.1
71 | N#Cc1ccc(OCCCN2CCc3cncnc3C2)cc1 | 11.4
72 | Cc1cnn(CCNCC(=O)NCCOc2ccccc2)c1 | -6.17
73 | CC(CCN1CCn2nc(CNC(=O)N(C)C)cc2C1)c1ccccc1 (stereo not drawn) | 19.5
74 | COc1ccc(CN(C)Cc2nc3c(cnn3C)c(=O)[nH]2)cc1OC | 7.59
75 | CCOC(=O)C1CCCN(c2ccc(-c3nc(C)no3)cn2)C1 (stereo not drawn) | 11.1
76 | CC1Cc2ccccc2N1Cc1occc1C(=O)OCC(N)=O (stereo not drawn) | 13.6
77 | CC(C)Oc1ccccc1CNC(=O)N1CCC(n2cncn2)CC1 | 12.7
78 | COCC(O)CN(C)C(=O)NC1CCN(Cc2ccccn2)CC1 (stereo not drawn) | 24.4

— ChEMBL document CHEMBL3988442, “University of Dundee, Small-Polar-MMV Screening Library” (2021)
